# Compound activity as filed in PubChem BioAssay.
# In the library only some 14% were active in any assay of this set; here they are far more common.
# NS1 inh: blocks influenza NS1 protein function | 270,000 compounds, 0.4% hits | Potency, µM (series often up to 46.1 µM), without a hit: top-dose activity, positive = more growth; calls by dose curve; further: potency means the concentration at half of the fitted maximal effect; actives are rising curves; nearly all actives have a fitted effect of over 50% in size
#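 A cell-based growth assay was used: compounds that relieve NS1-induced slow growth of budding yeast raise OD600. Assay medium was yeast nitrogen base with ammonium sulphate and -URA supplement, pH 6.0, with 2% galactose.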
# Shiga toxin inh: Shiga toxin inhibition | AID 2315 | inhibition, % at 38.7 µM | 290,000 compounds, 9.2% hits | Vero cells, Shiga toxin protein synthesis inhibition reporter; in the data active means inhibition mostly above about 28%, no sharp cut-off; inactive means mostly below about 43%; further: 0% is about no effect
# FBPA Giardia inh: inhibitors of Giardia lamblia fructose-1,6-bisphosphate aldolase. A8B2U2. 290,000 compounds, 0.71% hits. purified Giardia FBPA. Potency, µM (top dose mostly 59.6 µM), inactives show at the top dose activity, negative = inhibition, hits mostly inhibitors; further: potency means the concentration at half of the fitted maximal effect; on the % scale 0 is the no-effect control and ±100 the full control effect; nearly all actives have a fitted effect of over 55% in size
# Target sequence (A8B2U2 whole entry, looked up): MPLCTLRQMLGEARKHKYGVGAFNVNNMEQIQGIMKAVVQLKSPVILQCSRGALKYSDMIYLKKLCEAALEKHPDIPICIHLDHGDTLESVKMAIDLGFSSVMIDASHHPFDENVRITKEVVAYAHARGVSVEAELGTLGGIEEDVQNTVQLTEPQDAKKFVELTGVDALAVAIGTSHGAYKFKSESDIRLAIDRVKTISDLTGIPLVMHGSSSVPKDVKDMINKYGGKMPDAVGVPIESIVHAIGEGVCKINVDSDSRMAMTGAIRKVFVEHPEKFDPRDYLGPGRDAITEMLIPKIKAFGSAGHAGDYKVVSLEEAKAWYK
#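 40 nM FBPA preincubated 10 min at RT with compound (up to 57.5 uM final), then substrate plus GAPDH/TPI/NAD/arsenate coupling and diaphorase/resazurin added. Fluorescence read after 20 min at RT, 525/598 nm.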
# LmPK inhibitor: blocks Leishmania mexicana pyruvate kinase activity. purified LmPK, Kinase-Glo ATP luminescence, 1 h. Potency, µM (series often up to 57.5 µM), for the others: at the top dose activity change, negative = inhibition, most hits filed as inhibitors. 290,000 compounds, 0.37% hits. AID 1721; further: potency means the concentration at half of the fitted maximal effect; on the % scale 0 is the no-effect control and ±100 the full control effect
#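 Purified LmPK (0.1 nM) converted ADP (0.1 mM) to ATP with PEP (0.5 mM) in imidazole buffer pH 7.2 with KCl and MgCl2, 1 h at room temperature. ATP was read by Kinase-Glo luminescence; data normalized to uninhibited and no-enzyme controls.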
# CHX counter: counter-screen hit for Shiga toxin inhibitors, cycloheximide; cell reporter, cycloheximide protein synthesis inhibition counterscreen; AID 2314; max response, %; 300,000 compounds, 12% hits; in the data active means max response mostly above about 13%, no sharp cut-off; inactive means mostly below about 14%; further: read at 38.3 µM for the half of the compounds with a filed dose; 0% is about no effect
# Active calls of the source: *; i = inactive; ? = inconclusive; · = no result shown; [ ] = another dose, or the depositor's remark. Unless noted, the call rests on the fitted dose curve; in most records, active means well fitted curve in the direction sought with a large enough effect; inconclusive means small, poorly fitted or top-dose-only effect, or another doubt; inactive means no such curve, though single readings can be large; an effect the other way counts as inactive or inconclusive.
SMILES,NS1 inh,Shiga toxin inh,FBPA Giardia inh,LmPK inhibitor,CHX counter
c1ccc(CNc2ccnc(-c3ccoc3)n2)cc1,·,·,-15.4%,·,·
Cc1cccc(S(=O)(=O)Nc2ccc(-c3nc4ccc(C)cc4s3)cc2)c1,18.4%,73.7*,1.9%,2.7%,82.5*
CC(=O)Nc1ccc(OCC(=O)NCc2ccc3c(c2)OCO3)cc1,·,2.3,-0.7%,10.9%,4.9
CC(=O)N(C)c1ccc(NC(=O)Cc2cccs2)cc1,-0.6%,·,-0.4%,-0.1%,17.6*
O=C(NC(=S)Nc1ccc(S(=O)(=O)N2CCCC2)cc1)C1CC1,-6.7%,1.3,1.2%,1.9%,-1.9
O=C(c1ccccc1)c1ccc(N2CCCC2)cc1,-3.2%,53.1*,1.2%,-3.9%,23.5*
CC(=O)c1ccc(NC(=O)c2ccc3c(=O)n4c(nc3c2)CCCCC4)cc1,1.1%,16.1,·,-9.9%,7.0
CC1CCCC(C)N1C(=O)c1cc(-c2ccco2)on1 (stereo unspecified),-10.3%,47.5*,-4.2%,-4.6%,7.7
CC(C)CC(=O)Nc1ccc(C(=O)Nc2cccc(O)c2)cc1,4.3%,73.5*,-3.6%,-4.3%,32.3*
CC(C)(C)OC(=O)N1CCC(C(=O)N[C@H](C(=O)O)c2ccccc2)(c2ccccc2)CC1,8.3%,-3.4,-1.8%,5.9%,0.8
O=C(Nc1ccc(Cl)cc1)N(Cc1cccs1)Cc1cccs1,-0.5%,45.1*,-4.7%,-0.4%,14.0*
CC(C)CCNC(=O)c1csc2c1CCCCC2,·,55.1*,-0.2%,-0.5%,46.9*
O=C(NCc1ccccc1)c1ccc(-c2ccccc2F)o1,-43.1%,41.4*,-4.7%,-6.5%,52.1*
S=C(Nc1ccc2c(c1)OCCO2)Nc1ccccc1Cl,-3.3%,48.0*,·,2.4%,32.7*
CN(C)S(=O)(=O)c1nc(Cl)c2[nH]cnc2n1,-0.7%,·,·,·,·
COc1ccc2c(c1)C(=O)[C@H](OC(=O)Nc1cc(OC)c(OC)c(OC)c1)[C@@H](c1ccc(OC)c(Br)c1)O2,·,·,-5.1%,·,·
CCc1ccc(C(=O)CC2(O)C(=O)N(CN3CCOCC3)c3ccccc32)cc1 (stereo unspecified),?,29.8,7.1%[12.9 µM],-1.6%,19.0*
COc1ccc(-c2ccc(SCC(=O)c3ccccc3)nn2)cc1OC,·,24.0,-13.3%,7.1%,22.0
Cc1ccc(-c2[nH]c3ccccc3c2C(C[N+](=O)[O-])c2ccco2)cc1 (stereo unspecified),5.4%,24.9,-11.5%,1.3%,20.5*
CC/C=C\C/C=C\C/C=C\C/C=C\C/C=C\CCCC(=O)O,·,·,4.0%,·,·
CCc1ccc2nc(/N=C(\N)NC(=O)c3ccccc3)nc(C)c2c1,0.1%,5.1,-4.3%,2.4%,1.0
CCC(C)c1ccc(NC(=O)CC(C)=O)cc1 (stereo unspecified),0.0%,13.9,-4.7%,1.9%,20.6*
C#CCCCO/N=C1/[C@H]2O[C@@H]2[C@@H](O)[C@H]2[C@H]1CCn1c(=O)n(-c3ccccc3)c(=O)n12,·,·,2.4%[12.9 µM],·,·
O=C(N/N=C1/CC2C=CCC12)c1cccs1 (stereo unspecified),-9.5%,80.3*,-8.0%,-3.7%,42.1*
CCOC(=O)c1[nH]c(C)c(C(=O)OCC(=O)N(CC)C2CCS(=O)(=O)C2)c1C (stereo unspecified),-1.3%,26.0,1.6%,-10.7%,-1.3
SMILES,NS1 inh,Shiga toxin inh,FBPA Giardia inh,LmPK inhibitor,CHX counter
CCN(CC(=O)NCc1ccc(Cl)cc1)C(=O)C(C)Sc1ccccc1 (stereo unspecified),-1.8%,-8.1,1.4%,-0.4%,-2.6
CC1CCN(C(=O)CNC(=O)c2ccc(Cl)cc2Cl)CC1,0.1%,49.7*,0.0%,-4.7%,27.2*
O=C(/C=C/c1ccccc1)N1CCCC1CO (stereo unspecified),·,·,-2.2%[12.9 µM],·,·
COc1ccccc1NS(=O)(=O)c1ccc(NC(=O)c2[nH]nc(OC)c2[N+](=O)[O-])cc1,-18.7%,-4.3,·,-0.8%,1.8
Cc1ccc2[nH]c(C)cc(=O)c2c1,·,i,-9.9%[136 µM],·,-1.2
CC[C@@H](C)CN1C(=O)N[C@@H](c2ccccc2)C(C(=O)OC)=C1C,·,·,3.0%[12.9 µM],-6.6%[11.5 µM],·
Cc1cc2nc(-c3ccc(NC(=O)C(C)C)cc3)oc2cc1C,?,79.9*,3.4%,-17.6%,54.4*
COc1ccc(NC(=O)COC(=O)C2CC3C=CC2C3)cc1 (stereo unspecified),-1.7%,42.1*,0.3%,0.4%,19.9*
CC(=O)NC(Cc1cc(C)ccc1C)C(=O)N1CCN(C(=O)c2ccc(Br)cc2)CC1 (stereo unspecified),5.6%,-19.3,2.9%,-0.3%,-5.6
COc1cccc(-c2nn(-c3ccccc3)cc2CN(C)C(C)c2ccncn2)c1 (stereo unspecified),-0.1%,19.0,-6.6%,3.4%,6.0
CC(C)CNC(=O)CSc1n[nH]c(=O)n1CCc1ccccc1,14.2%,-24.3,6.7%,-5.1%,-0.4
CN(C)/C=C/C(=O)c1ccc(S(=O)(=O)c2ccccc2)cc1,·,33.8,8.9%,0.0%,10.3
